This is an account of results in the antibiotic and cytotoxicity screens of Wong et al. (2023).

Hit rate of the full screen: of about 39,000 compounds, about 3,300 (8.5%) were called active. The list comes from a sample in which actives are over-represented; it also holds similar structures and randomly drawn compounds.

This assay concerns HepG2. Briefly: cytotoxicity call (relative viability < 0.9). The settings on record: 10 µM.
For `COc1cccc(C#Cc2ccc3c(c2)O[C@@H](CN(C)C(=O)CN2CCOCC2)[C@H](C)CN([C@@H](C)CO)S3(=O)=O)c1`, the cytotoxicity call was “inactive”. Take `COc1ccc(NC(=O)N(C)C[C@@H]2OCCCC[C@H](C)Oc3ccc(NC(=O)Nc4ccc5c(c4)OCO5)cc3C(=O)N([C@@H](C)CO)C[C@H]2C)cc1`: the cytotoxicity call was “inactive”. On to `COc1ccccc1C#Cc1ccc2c(c1)O[C@@H](CN(C)Cc1cccnc1)[C@@H](C)CN([C@@H](C)CO)S2(=O)=O`, for which the cytotoxicity call was “active”.

Turning to `CCS(=O)(=O)N1Cc2cc(C(=O)NCCOC)nc(-c3cccc(-c4ccncc4)c3)c2[C@H]1CCO`, the cytotoxicity call is “inactive”. As for `O=C(O)c1n[nH]c2c1CCCC2`, the cytotoxicity call is “inactive”. `Cc1ccc(S(=O)(=O)Nc2cccc3c2O[C@H](CN(C)S(=O)(=O)c2cn(C)cn2)[C@@H](C)CN([C@@H](C)CO)C3=O)cc1`: the cytotoxicity call is “inactive”. Take `C[C@H](CO)N1C[C@H](C)[C@@H](CN(C)C(=O)NC2CCCCC2)Oc2c(NC(=O)Nc3ccc(C(F)(F)F)cc3)cccc2C1=O`: the cytotoxicity call was “active”.

As for `Cc1noc(C)c1NC(=O)Nc1cccc2c1O[C@@H](CN(C)Cc1ccc(-c3ccccc3)cc1)[C@@H](C)CN([C@@H](C)CO)C2=O`, the cytotoxicity call is “inactive”.

On to `C[C@@H]1CN([C@H](C)CO)C(=O)Cc2cc(NC(=O)Cc3ccccc3)ccc2O[C@H]1CN(C)Cc1ccc(C(F)(F)F)cc1`, for which the cytotoxicity call is “inactive”. For the compound `C[C@H]1CN([C@@H](C)CO)C(=O)Cc2cc(NS(=O)(=O)c3ccc(Cl)cc3)ccc2O[C@@H]1CN(C)Cc1ccc(C(F)(F)F)cc1`, the cytotoxicity call was “active”. `C[C@@H]1CN([C@@H](C)CO)C(=O)c2cc(NS(=O)(=O)c3ccc(F)cc3)ccc2O[C@H]1CN(C)Cc1ccc(Oc2ccccc2)cc1`: the cytotoxicity call is “inactive”. As for `C=CCNC(=O)[C@H]1[C@@H]2C(=O)O[C@@H](c3ccccc3)[C@@H](c3ccccc3)N2[C@@H](c2ccc(OCCO)cc2)[C@]12C(=O)N(C(=O)OCCOC)c1ccc(C#CC3(O)CCCCCC3)cc12`, the entry is “inactive”; as for `COC(=O)c1c(C)cc(OC)cc1O`, “inactive”; as for `C[C@@H]1CN([C@@H](C)CO)S(=O)(=O)c2ccc(C#CC3(O)CCCC3)cc2O[C@H]1CN(C)C(=O)Cc1ccncc1`, “inactive”. `C[C@@H]1CN([C@@H](C)CO)C(=O)Cc2cc(NC(=O)NC3CCCCC3)ccc2O[C@H]1CN(C)S(=O)(=O)c1cn(C)cn1`: the cytotoxicity call was “inactive”. To `C[C@@H]1CN([C@@H](C)CO)C(=O)c2cc(NC(=O)Nc3ccc4c(c3)OCO4)ccc2O[C@@H](C)CCCCO[C@H]1CN(C)CC1CCCCC1` belongs “active”; to `CCOC(=O)CSc1nc(=O)cn[nH]1`, “inactive”; to `CCOC(=O)N(C)C[C@@H]1OCc2cn(nn2)CCCC(=O)N([C@H](C)CO)C[C@@H]1C`, “inactive”. Regarding `C[C@@H]1CCCCO[C@@H](CN(C)S(=O)(=O)c2cccs2)[C@@H](C)CN([C@@H](C)CO)C(=O)c2cc(NC(=O)Nc3ccc(C(F)(F)F)cc3)ccc2O1`, the cytotoxicity call was “inactive”. Consider `C[C@@H]1CN([C@@H](C)CO)C(=O)Cc2cc(NC(=O)Nc3cccc4ccccc34)ccc2O[C@H]1CN(C)S(=O)(=O)c1ccc(Cl)cc1`, for which the cytotoxicity call was “inactive”.

Consider `CN1CCN(C(=O)C[C@@H]2CC[C@@H]3[C@H](COC[C@@H](O)CN3S(=O)(=O)c3cccc(Cl)c3)O2)CC1`, for which the cytotoxicity call was “inactive”. As for `C[C@@H]1CN([C@H](C)CO)C(=O)c2cc(NC(=O)c3ccccc3)ccc2O[C@@H](C)CCCCO[C@@H]1CN(C)C(=O)Nc1cccc2ccccc12`, the entry is “inactive”. To `C[C@H]1CN([C@@H](C)CO)C(=O)c2cccc(NC(=O)c3ccncc3)c2O[C@H]1CN(C)Cc1ccncc1` belongs “inactive”; to `Cc1ccc(S(=O)(=O)Nc2ccc3c(c2)C(=O)N([C@H](C)CO)C[C@@H](C)[C@H](CN(C)Cc2ccc(Cl)c(Cl)c2)OCCCC[C@H](C)O3)cc1`, “active”. As for `C[C@@H]1CCCCO[C@H](CN(C)Cc2ccncc2)[C@@H](C)CN([C@H](C)CO)C(=O)c2cc(NC(=O)Nc3ccccc3)ccc2O1`, the entry is “inactive”; as for `COc1ccc(CN(C)C[C@@H]2Oc3ccc(NC(=O)Nc4ccc(C(F)(F)F)cc4)cc3CC(=O)N([C@H](C)CO)C[C@H]2C)cc1`, “inactive”. Take `CN1C(=O)c2cc(NC(=O)c3ccc(C(F)(F)F)cc3)ccc2OC[C@@H]2O[C@@H](CC(=O)NC3Cc4ccccc4C3)CC[C@H]21`: the cytotoxicity call was “inactive”. With `CNC[C@@H]1OCCCC[C@@H](C)Oc2ccc(NC(=O)c3ccncc3)cc2C(=O)N([C@@H](C)CO)C[C@H]1C`, the cytotoxicity call was “inactive”.

Regarding `Cc1ccc(S(=O)(=O)Nc2ccc3c(c2)C(=O)N([C@H](C)CO)C[C@H](C)[C@@H](CN(C)S(=O)(=O)c2ccc(F)cc2)OCCCC[C@@H](C)O3)cc1`, the cytotoxicity call was “inactive”. As for `O=C(O[C@@H]1Cc2c(O)cc(O)cc2O[C@@H]1c1cc(O)c(O)c(O)c1-c1c([C@H]2Oc3cc(O)cc(O)c3C[C@H]2O)cc(O)c(O)c1O)c1cc(O)c(O)c(O)c1`, the entry is “inactive”. For `COc1cccc(OCc2ccc(Cn3nc(NC(=O)Nc4c(OC)cccc4OC)c4ccccc43)cc2)c1`, the cytotoxicity call is “inactive”. As for `C[C@H](CO)N1C[C@H](C)[C@@H](CN(C)C(=O)Nc2cccc3ccccc23)OCCCC[C@H](C)Oc2ccc(NC(=O)Nc3cccc4ccccc34)cc2C1=O`, the entry is “inactive”. To `CCn1c(C)cn2c3c(=O)n(CCN4CCOCC4)c(=O)n(C)c3nc12` belongs “inactive”. As for `C[C@H](CO)N1C[C@H](C)[C@H](CN(C)S(=O)(=O)c2ccc(Cl)cc2)Oc2c(NC(=O)c3cnccn3)cccc2C1=O`, the entry is “inactive”.

As to `O=C(OC(C(F)(F)F)C(F)(F)F)N1CCN(Cc2ccc(C(F)(F)F)cc2N2CCCC2)CC1`, the cytotoxicity call is “inactive”.

In the case of `C[C@@H]1CN([C@H](C)CO)C(=O)CCCn2nncc2CO[C@@H]1CN(C)C(=O)Nc1ccccc1C(F)(F)F`, the cytotoxicity call was “inactive”. As to `C[C@H]1CN([C@@H](C)CO)C(=O)Cc2cc(NC(=O)Cc3cn(C)c4ccccc34)ccc2O[C@H]1CN(C)Cc1ccc(-c2ccccc2)cc1`, the cytotoxicity call was “inactive”. As for `CC(=O)N1[C@@H]2c3ccc(-c4ccccc4)c(=O)n3C[C@H]1[C@H](CO)[C@H]2C(=O)NCCCN1CCOCC1`, the entry is “inactive”; as for `COc1ccc([Si](C)(C)[C@@H]2[C@@H](CCO)O[C@]3(C(=O)N(Cc4ccc(N5CCCCC5=O)cc4)c4ccccc43)[C@H]2C)cc1`, “inactive”. For `C[C@@H]1CN([C@H](C)CO)C(=O)c2cccc(NC(=O)c3ccc(-c4nccs4)cc3)c2O[C@@H]1CN(C)Cc1ccc(C(=O)Nc2ccccc2N)cc1`, the cytotoxicity call is “active”. For `C[C@@H]1CN([C@@H](C)CO)C(=O)c2cc(NC(=O)Nc3ccccc3)ccc2O[C@@H](C)CCCCO[C@@H]1CN(C)Cc1ccccc1`, the cytotoxicity call is “inactive”. As for `C[C@@H]1CN([C@@H](C)CO)C(=O)Cc2cc(NC(=O)Nc3ccc(C(F)(F)F)cc3)ccc2O[C@H]1CN(C)C(=O)Nc1ccc2c(c1)OCO2`, the entry is “inactive”. Consider `C[C@@H]1CN([C@H](C)CO)C(=O)c2c(c3ccccc3n2C)-c2ccccc2CO[C@@H]1CN(C)S(=O)(=O)c1ccc(C(F)(F)F)cc1`, for which the cytotoxicity call is “inactive”. As for `C=CCC[C@@H](Cc1ccc(F)cc1)C(=O)O[C@H](CNC(=O)[C@H](CC=C)CC(=O)N(CCO)Cc1ccccc1)c1ccccc1`, the entry is “inactive”.
